Screens: PubChem, The Scripps Research Institute Molecular Screening Center
FBW7 act = human FBW7 E3 ligase activation, primary screen. normalized activity (activation), % at 26.1 µM. 0.13% of 650,000 active. AlphaScreen FBW7–phospho-cyclin E peptide binding, activator screen. Q969H0. AID 1259310; in the data active = normalized activity above about 1.9%;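 also: purified mutant Fbw7 with reduced substrate affinity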
TEAD-YAP inh = TEAD-YAP interaction inhibition | HEK-TIYL cells, TEAD-Gal4/YAP UAS-luciferase luminescence | inhibition, % at 9.12 µM | 1.4% of 640,000 active; in the data active = inhibition above about 32%;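 also: 0% = median of test compound wells and 100% = reference inhibitor wells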
GPR151 ag = human GPR151 activation. activation, % at 11.2 µM. 1% of 650,000 active. PathHunter beta-arrestin GPR151 cells, luminescence. AID 1508602. Q8TDV0; in the data active = activation above about 4.9%;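 also: 0% = median of compound wells and 100% = cells with positive control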
MITF primary = human MITF inhibition, primary screen; AlphaScreen MITF homodimerization, bead proximity signal; 0.91% of 650,000 active; inhibition, % at 2.6 µM; in the data active = inhibition above about 50%;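 also: 0% = vehicle wells with protein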
Target sequence (O75030 whole entry, looked up): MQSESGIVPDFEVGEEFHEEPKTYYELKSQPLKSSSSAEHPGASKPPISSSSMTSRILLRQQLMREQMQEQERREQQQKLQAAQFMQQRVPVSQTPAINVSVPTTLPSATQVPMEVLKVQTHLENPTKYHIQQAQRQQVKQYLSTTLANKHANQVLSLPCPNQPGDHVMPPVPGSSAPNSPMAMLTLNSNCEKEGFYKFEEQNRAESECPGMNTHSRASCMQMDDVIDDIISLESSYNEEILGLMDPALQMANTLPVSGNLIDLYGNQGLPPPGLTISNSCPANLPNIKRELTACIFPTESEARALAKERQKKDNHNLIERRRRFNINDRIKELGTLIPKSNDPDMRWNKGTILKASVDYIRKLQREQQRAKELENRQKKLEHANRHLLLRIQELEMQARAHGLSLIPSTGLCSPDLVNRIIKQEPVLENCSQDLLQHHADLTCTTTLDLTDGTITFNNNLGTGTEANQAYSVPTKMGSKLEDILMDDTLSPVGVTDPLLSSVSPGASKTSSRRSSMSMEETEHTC
GPR151 confirm = human GPR151 activation, confirmation screen; shares compounds with GPR151 ag; GPR151 PathHunter beta-arrestin cells, luminescence, 90 min; % of EA-reagent control over plate median; activation, % at 11.2 µM; 6,700 tested, under 10 active; AID 1508609;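 active = mean percent activation across replicates above the confirmation screen cutoff of 4.91%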
GPR119 ag = counter-screen for GPR151 activators: effect on human GPR119; activation, % at 11.2 µM; shares compounds with GPR151 ag; GPR119 PathHunter beta-arrestin cells, luminescence, 90 min; 0 = compound-well median, 100 = enzyme-acceptor control; AID 1508611; 0.3% of 6,700 active;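 active = mean percent activation in the counterscreen above 29.09%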;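 also: counterscreen on off-target GPR119 to flag nonselective hits from the GPR151 activator screen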
An asterisk follows results filed as active. Shown are actives, neighbours in structure and some others; about 3.5% of the full set was active somewhere.

Results for CSc1ccccc1C(=O)Nc1nc(-c2ccc(C#N)cc2)cs1 ?
FBW7 act: 0; TEAD-YAP inh: -2; GPR151 ag: 3; MITF primary: -7

How did O=C(NCCN1CCCCCC1)c1ncoc1-c1ccc(Cl)cc1 do in these assays?
FBW7 act: 0; TEAD-YAP inh: 6; GPR151 ag: 5.9*; MITF primary: -20; GPR151 confirm: 0; GPR119 ag: 10

Results for COC(=O)c1ccc(CNCCC2CCC(=O)N2Cc2ccc(Cl)s2)cc1 (stereo not drawn) ?
FBW7 act: 1; TEAD-YAP inh: -11; GPR151 ag: -2; MITF primary: 11

What do the screens show for `Cn1c(=O)c(=O)n(C)c2cc(S(=O)(=O)CCC(=O)NCc3ccc(Cl)cc3)ccc21`?
FBW7 act: 0; TEAD-YAP inh: 0; GPR151 ag: -2; MITF primary: 1

Results for COC(=O)c1cnc(Nc2ccc(C)cc2Br)c2ccccc12 ?
FBW7 act: 1; TEAD-YAP inh: -5; GPR151 ag: -1; MITF primary: 13

What do the screens show for `Cc1cccc(-c2cnc(C)nc2C2CCCN(C(=O)CN(C)C)C2)c1` (stereo not drawn)?
FBW7 act: 0; TEAD-YAP inh: -1; GPR151 ag: 14*; MITF primary: -3; GPR151 confirm: 1; GPR119 ag: -1

Results for COCCNc1nc(-c2ccc(OC)c(OC)c2)no1 ?
FBW7 act: 0; TEAD-YAP inh: 1; GPR151 ag: 8.4*; MITF primary: -5; GPR151 confirm: 0; GPR119 ag: 3

What do the screens show for `COc1ccc(C(=O)NC(=S)Nc2ccccc2O)cc1`?
FBW7 act: 0; TEAD-YAP inh: -31; GPR151 ag: 6.8*; MITF primary: -10; GPR151 confirm: 0; GPR119 ag: -3

How did CC1=C(C(=O)Nc2ccccn2)C(c2ccsc2)C2=C(CC(C)(C)CC2=O)N1 (stereo not drawn) do in these assays?
FBW7 act: 0; TEAD-YAP inh: 7; GPR151 ag: 2; MITF primary: 2

Results for CCOC(=O)c1sc(NC(=O)c2c(F)cccc2F)nc1C ?
FBW7 act: 0; TEAD-YAP inh: -7; GPR151 ag: 7.8*; MITF primary: -6; GPR151 confirm: 0; GPR119 ag: 16

Results for CCN(CC(=O)NC)S(=O)(=O)c1ccc2ccccc2c1 ?
FBW7 act: 0; TEAD-YAP inh: 0; GPR151 ag: 1; MITF primary: 6

Results for C#CCNC(=O)c1cc2sccc2n1C ?
FBW7 act: 0; TEAD-YAP inh: 7; GPR151 ag: 1; MITF primary: 2

How did COc1ccc(C(=O)Nc2ccnn2C2CCN(Cc3cn(C)nc3C)CC2)cc1 do in these assays?
FBW7 act: 0; TEAD-YAP inh: 2; GPR151 ag: 5.6*; MITF primary: 9; GPR151 confirm: 2; GPR119 ag: -15

How did COc1cc(N)c(Cl)cc1C(=O)OCCOc1ccc(Br)cc1 do in these assays?
FBW7 act: 0; TEAD-YAP inh: 4; GPR151 ag: 20*; MITF primary: 7; GPR151 confirm: -1; GPR119 ag: 0

Results for CCN(CC(=O)N1CCC(Cc2ccccc2)CC1)S(=O)(=O)c1ccc(Cl)cc1 ?
FBW7 act: 0; TEAD-YAP inh: 10; GPR151 ag: 1; MITF primary: -6

What do the screens show for `NC(=O)c1ccccc1NC(=O)/C=C/c1ccccc1`?
FBW7 act: 0; TEAD-YAP inh: -33; GPR151 ag: 7.7*; MITF primary: 1; GPR151 confirm: -1; GPR119 ag: -12

Results for COc1ccc(OC)c(CNc2ncc(-c3ccc(Br)cc3)n2C)c1 ?
FBW7 act: 0; TEAD-YAP inh: 3; GPR151 ag: 0; MITF primary: 35

Results for CCCN(CCC)C(=O)c1sc2nc(C)nc(N3CCCCC3)c2c1C ?
FBW7 act: 0; TEAD-YAP inh: -3; GPR151 ag: 5.5*; MITF primary: -2; GPR151 confirm: 1; GPR119 ag: -2

Results for CCOC(=O)C1(CC2CC2)CCN(S(=O)(=O)c2cc(C)sc2C)CC1 ?
FBW7 act: 0; TEAD-YAP inh: 5; GPR151 ag: 6.3*; MITF primary: 11; GPR151 confirm: -1; GPR119 ag: 1

How did Cc1ccc(C(=C2C3C=CC2C2C(=O)NC(=O)C32)c2ccc(C)cc2)cc1 (stereo not drawn) do in these assays?
FBW7 act: 1; TEAD-YAP inh: -6; GPR151 ag: 2; MITF primary: 1

How did Cc1ccc(C2(C(=O)N3CCC4(CC3)NC(=O)c3ccccc3O4)CC2)cc1 do in these assays?
FBW7 act: 0; TEAD-YAP inh: 3; GPR151 ag: 5.6*; MITF primary: -11; GPR151 confirm: 0; GPR119 ag: 0

How did CCOC(=O)COc1ccc2c(oc(=O)c3ccccc32)c1C do in these assays?
FBW7 act: 0; TEAD-YAP inh: 5; GPR151 ag: -1; MITF primary: -5

Results for CCCCNS(=O)(=O)c1ccc(OC)c(Cl)c1Cl ?
FBW7 act: 0; TEAD-YAP inh: 1; GPR151 ag: 0; MITF primary: -8

What do the screens show for `CCCOc1ccc(OC(=O)/C=C/c2ccc(OC)cc2)cc1`?
FBW7 act: 0; TEAD-YAP inh: -2; GPR151 ag: 1; MITF primary: 13

What do the screens show for `CC(NC(=O)CSc1nc2ccccc2c(=O)n1CCCO)c1ccccc1` (stereo not drawn)?
FBW7 act: 0; TEAD-YAP inh: 6; GPR151 ag: 6.5*; MITF primary: 9; GPR151 confirm: 0; GPR119 ag: -2

Results for C=CCNC(=O)C1CCN(S(=O)(=O)c2ccc(Br)cc2)CC1 ?
FBW7 act: 0; TEAD-YAP inh: 8; GPR151 ag: 5.7*; MITF primary: -3; GPR151 confirm: 1; GPR119 ag: -4

Results for CCOc1ccccc1C1C(C(=O)OC)=C(N)OC2=C1C(=O)CCC2 (stereo not drawn) ?
FBW7 act: 1; TEAD-YAP inh: 1; GPR151 ag: 6.0*; MITF primary: 12; GPR151 confirm: 1; GPR119 ag: 6

What do the screens show for `CCOC(=O)Cc1csc(NC(=O)CSc2nc(C)cc(C)n2)n1`?
FBW7 act: 0; TEAD-YAP inh: -3; GPR151 ag: 5.6*; MITF primary: -2; GPR151 confirm: 0; GPR119 ag: -1

Results for COc1ccccc1NS(=O)(=O)c1cccc(C(F)(F)F)c1 ?
FBW7 act: 0; TEAD-YAP inh: 3; GPR151 ag: 6.8*; MITF primary: -6; GPR151 confirm: 0; GPR119 ag: 10

What do the screens show for `Cc1cccc(NC(=O)CC[C@H]2CN(Cc3ccccn3)CC[C@H]2N2CCOCC2)c1`?
FBW7 act: 0; TEAD-YAP inh: -4; GPR151 ag: 0; MITF primary: 16

What do the screens show for `Cc1nc2cc(-c3cccc(F)c3)nn2c(C)c1CCC(=O)Nc1ccc2c(c1)OCO2`?
FBW7 act: 0; TEAD-YAP inh: -11; GPR151 ag: 1; MITF primary: 26
